Laboratory results taken from ChEMBL document CHEMBL1157539, “Thousands of chemical starting points for antimalarial lead identification” (Nature, 2010).

Assays:
Format in all cases: functional
Plasmodium falciparum [1] = experiment: GSK_TCMDC: Inhibition of Plasmodium falciparum 3D7 in whole red blood cells, using parasite LDH activity as an index of growth. Test compounds present at 2uM
Plasmodium falciparum [2] = experiment: GSK_TCMDC: Inhibition of Plasmodium falciparum Dd2 in whole red blood cells, using parasite LDH activity as an index of growth. Test compounds present at 2uM
HepG2 = experiment: GSK_TCMDC: Percent inhibition of human HepG2 cell line. Test compounds present at 10uM.

Structure (SMILES) | Inhibition (Plasmodium falciparum [1]) | Inhibition (Plasmodium falciparum [2]) | Inhibition (HepG2)
Cc1csc(-c2nonc2NC(=O)COc2ccccc2C(C)C)n1 | 90% | 85% | 14%
COc1c(C2CCN(CCCCNC(=O)c3ccc(-c4ccc(C#N)cc4)nc3)CC2)ccc2c1CCCC2 | 95% | 67% | 54%
COc1ccc(NC(=O)c2ccc(-c3nc(-c4ccc(Cl)cc4)cs3)cc2)cc1N1CCN(C)CC1 | 91% | 34% | 30%
O=C(/C=C/c1ccccc1)N1CCOC(CCN2CCC(c3ccccc3)CC2)(c2ccc(Cl)c(Cl)c2)C1 (stereo unspecified) | 89% | 63% | 4%
COc1ccc2nc(-c3ccccc3)cc(N/N=C/c3ccc([N+](=O)[O-])cc3)c2c1 | 100% | 100% | 89%
Cc1c(N)ccc2[nH]c(-c3ccc(N)cc3)nc12 | 97% | 40% | 0%
COc1cc(C(F)(F)F)nc2c(CNCCCNc3cc(=O)c4ccccc4[nH]3)scc12.Cl | 92% | 16% | 0%
Nc1c2c(nc3ccccc13)C(=Cc1ccc(O)cc1)CCC2 | 99% | 6% | 9%
O=C(NC(Cc1ccccc1)C(=O)O)c1cc(=O)c2ccccc2o1 (stereo unspecified) | 99% | 10% | 53%
CCn1c(-c2nonc2N)nc2c(-c3cccc(NC(=O)Nc4ccc(C(F)(F)F)cc4)c3)ncc(OCCCN)c21.O=C(O)C(F)(F)F | 94% | 63% | 36%
COc1ccc2ccc(OC)c(CNCCCCCCNCc3c(OC)ccc4ccc(OC)cc34)c2c1.CS(=O)(=O)O | 100% | 32% | 100%
O=C(CCc1ccccc1)NC(c1ccc(Cl)cc1)c1ccc2cccnc2c1O (stereo unspecified) | 95% | 49% | 59%
CC(C)COc1cc(C(=O)Nc2cnc3ccccc3c2)ccc1[N+](=O)[O-] | 97% | 56% | 19%
CCC(ON1C(N)=NC(N)=NC1(C)C)c1ccccc1 (stereo unspecified) | 96% | 0% | 61%
Cc1cc(N2CCCC2)nc(Nc2ccc(NC(=O)c3ccc4c(c3)OCO4)cc2)n1 | 100% | 67% | 26%
Cc1noc(C)c1-c1cccc(CNCc2ccc(-c3cccc(-c4nc5cc(F)ccc5[nH]4)c3)cc2)c1.O=C(O)C(F)(F)F | 100% | 84% | 37%
Cc1nc(N)nc(N)c1-c1cc(Cl)c(N)c(Cl)c1 | 94% | 2% | 62%
CC(C)(NCc1ccc(OC(F)(F)F)cc1)c1nc(-c2ccc(Cl)c(O)c2)c(-c2ccncc2)[nH]1.Cl | 94% | 32% | 65%
CC1(C)[C@H]2CC[C@@H](CNc3nc(NCCc4c[nH]cn4)nc(NCc4cc(F)ccc4F)n3)[C@@H]1C2 | 100% | 91% | 0%
COc1cccc(CNc2ncc(-c3ccsc3)c(-c3nccs3)n2)c1 | 89% | 82% | 9%
COc1ccc(NC(=O)c2ccc(-c3cc(NC(=O)c4ccnc(N5CCCC5)c4)ccc3C)s2)cc1N1CCN(C)CC1.O=C(O)C(F)(F)F | 100% | 100% | 15%

Structure (SMILES) | Inhibition (Plasmodium falciparum [1]) | Inhibition (Plasmodium falciparum [2]) | Inhibition (HepG2)
O=C(/C=C/c1ccc(Cl)c(Cl)c1)NCCCN1CCC(c2c[nH]c3ccccc23)CC1 | 90% | 5% | 48%
CC(C)(C)c1ccc(/C=C/C(=O)NCCCCCN2CCC(c3c[nH]c4ccccc34)CC2)cc1 | 91% | 12% | 70%
CNC(=O)CSc1nnc(-c2ccc(C)cc2)c(-c2ccc(C)cc2)n1 | 94% | 49% | 2%
N#CC(c1ccc(Br)cc1)c1ccc2c(C(F)(F)F)cc(C(F)(F)F)nc2n1 (stereo unspecified) | 100% | 98% | 75%
COc1ccc(NC(=O)[C@H](Cc2ccccc2)Nc2cc(C)nc(NCCc3ccc(F)cc3)n2)cc1.O=C(O)C(F)(F)F | 100% | 82% | 17%
O=C(/C=C/c1ccc(Cl)c(Cl)c1)NCCCCN1CCCN(C(=O)Nc2cc(Cl)cc(Cl)c2)CC1 | 97% | 1% | 21%
CCOC(=O)c1ccc(NC(=O)NC2CCN(CCCCCNC(=O)/C=C/c3ccc(Cl)c(Cl)c3)C2)cc1 (stereo unspecified) | 98% | 0% | 23%
Cc1cc(NCCC(=O)NCc2cccc(F)c2)nc(Nc2ccccc2)n1.O=C(O)C(F)(F)F | 94% | 15% | 0%
Cc1cccc2nc(-c3ccc(-c4cccc(NC(=O)CCc5c[nH]cn5)c4)s3)[nH]c12 | 94% | 70% | 2%
COc1ccc2c(=NN=Cc3cccnc3)cc(C)[nH]c2c1 | 85% | 12% | 0%
O=C(O)C(F)(F)F.O=C1CCCN1CCCNCc1ccc(-c2ccc(-c3nc4cc(F)ccc4[nH]3)s2)cc1 | 100% | 91% | 19%
O=C(c1ccc(OCCn2ccnc2)cc1)N1CCC(c2ccc(Br)cc2)C1 (stereo unspecified) | 100% | 99% | 49%
CN(Cc1cccc(O)c1)C1CCCN(c2cc(NC(=O)c3ccc(F)cc3)ccn2)C1.O=C(O)C(F)(F)F (stereo unspecified) | 91% | 12% | 8%
Br.O=C(CNc1ccncc1)c1c[nH]c2ccccc12 | 90% | 62% | 31%
Cl.O=S(=O)(c1ccc2ccccc2c1)N1CCCN(Cc2ccc(OCCCN3CCCCC3)cc2)CC1 | 98% | 11% | 43%
O=C(O)/C=C/c1cccc(F)c1F | 96% | 1% | 58%
Cc1nc(-c2cccc(C(=O)N(Cc3cncn3Cc3cccc(C(F)(F)F)c3)CC3CC3)c2)cs1 | 97% | 17% | 7%
O=C(NCCCN1CCOCC1)c1cccc(Nc2nccc(Nc3ccc(Oc4ccccc4)cc3)n2)c1 | 98% | 22% | 34%
O=S(=O)(Nc1cccc(CCN2CCC(N3CCCCC3)CC2)c1)c1ccc(Oc2ccccc2)cc1 | 100% | 25% | 28%
Cc1cccc2nc(-c3ccc(-c4ccc(CN5CCCC(N)C5)cc4)s3)[nH]c12.O=C(O)C(F)(F)F (stereo unspecified) | 100% | 100% | 29%
COc1cccc2cc(C(=O)N[C@@H](CC(C)C)C(=O)N[C@H](C=NN3CCCC3=O)Cc3ccccc3)oc12 | 96% | 80% | 5%

Structure (SMILES) | Inhibition (Plasmodium falciparum [1]) | Inhibition (Plasmodium falciparum [2]) | Inhibition (HepG2)
Cc1cccn2c(=O)c3cc(C(=O)NC(C)c4ccccc4)c(=N)n(CCN4CCOCC4)c3nc12 (stereo unspecified) | 100% | 5% | 6%
COc1ccc(NC(=O)[C@H](C)Nc2cc(C)nc(NCC3CCCCC3)n2)cc1.O=C(O)C(F)(F)F | 92% | 13% | 12%
O=C(O)C(F)(F)F.O=c1ccc2ccc(F)c3c2n1CC3CN1CCC(NCc2ccc(-c3cccc(Cl)c3)nc2)CC1 (stereo unspecified) | 96% | 33% | 16%
CC(CN1CCN(C)CC1)C(=O)Nc1cccc(-c2ccc(-c3nc4ccccc4[nH]3)s2)c1 (stereo unspecified) | 97% | 59% | 2%
O=C(c1ccc(-c2ccccn2)s1)N1CCc2cc3nccc(N4CCN5CCC[C@H]5C4)c3cc21 | 96% | 49% | 0%
Oc1ccc(Br)cc1C(O)CNCc1ccccc1OCc1ccccc1 (stereo unspecified) | 100% | 100% | 25%
Cc1cc(=NN=Cc2ccc(F)cc2)c2cc(C(F)(F)F)ccc2[nH]1 | 100% | 99% | 2%
CC(=O)Nc1sc(C)c(C)c1CN1CCc2ccccc2C1 | 93% | 94% | 0%
O=C(Nc1cccc(-c2ccc(-c3nc4cc(C(F)(F)F)ccc4[nH]3)s2)c1)c1c[nH]cn1 | 89% | 36% | 55%
CN(CCNCc1ccc(-c2cccc(-c3nc4ccccc4[nH]3)c2)cc1)S(C)(=O)=O.O=C(O)C(F)(F)F | 100% | 29% | 9%
COc1ccc(S(=O)(=O)NCC2CCCN(CCCCCNC(=O)/C=C/c3ccc(Cl)c(Cl)c3)C2)cc1 (stereo unspecified) | 81% | 1% | 53%
CC1(C)N=C(N)N=C(N)N1OCc1ccc2ccccc2c1 | 94% | 97% | 65%
Clc1cccc(C=NNc2nc(=Nc3ccccc3)[nH]c(=Nc3ccccc3)[nH]2)c1 | 92% | 15% | 0%
O=S(=O)(Nc1cccc(CCN2CCCCC2CCN2CCCC2)c1)c1ccc(-c2ccccc2)cc1 (stereo unspecified) | 99% | 5% | 31%
CN1CCN(Cc2ccc(-c3ccc4c(Nc5ccc(Oc6ccccc6)cc5)ccnc4c3)o2)CC1 | 99% | 99% | 23%
Cc1cc(O)c(CN(C)Cc2ccc3c(c2)OCCO3)cc1C(C)C | 98% | 47% | 10%
CCCCCCN1CCC(NCc2cccc([N+](=O)[O-])c2)CC1.O=C(O)C(F)(F)F | 100% | 16% | 0%
CN1CCN(c2ccc(Nc3nc(N)c4ccn(C5CCC5)c4n3)cc2)CC1.O=C(O)C(F)(F)F | 93% | 47% | 0%
CS(=O)(=O)CCOCc1ccc(-c2ccc3ncnc(Nc4ccc(OCc5cccc(F)c5)c(Cl)c4)c3c2)o1 | 96% | 43% | 1%
O=C(NC1CC1)c1ccc(N2CCC(c3ccccc3)CC2)nc1.O=C(O)C(F)(F)F | 93% | 92% | 16%
